FMDV antiviral: blocks foot and mouth disease virus. FMDV antiviral cell-based qHTS. Potency, µM (titrated, usually from 57.9 µM), without a hit: at the highest dose activity change, negative = inhibition, hits mostly inhibitors. hit rate 1.2% among 410,000. AID 1159524; calls by dose curve; tested in HEK293T cells; also: read-out not given here; nearly all actives have a fitted effect of over 45% in size
AMA1-RON2 inh: inhibitors of Plasmodium falciparum AMA1-RON2 interaction; Potency, µM (top dose mostly 58.2 µM), inactives show top-dose activity change, negative = inhibition, usual class: inhibitors; AID 720542; AlphaScreen AMA1-biotinylated RON2 peptide binding; hit rate 0.2% among 360,000;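 also: 0% = vehicle wells and -100% = peptide control; nearly all actives have a fitted effect of over 45% in size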
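AMA1 (3D7) with his tag at 25 nM final met compounds first, then biotinylated RON2 peptide at 25 nM; detection used donor plus acceptor beads, 10 µg/mL apiece, read by AlphaScreen after 30 min at room temperature.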
Sm TGR inh: S. mansoni TGR enzyme inhibition. purified TGR, DTNB reduction, TNB absorbance 405 nm. hit rate 3% among 360,000. AID 485364. Potency, µM (doses to about 114 µM), for inactives: at the top dose activity change, negative = inhibition, actives largely listed as inhibitors. Q962Y6; also: nearly all actives have a fitted effect of over 60% in size
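First, TGR (20 nM dispensed) and NADPH were mixed with compound. Second, a 15 min room-temperature incubation followed. Third, further NADPH and then DTNB were added to start the reaction. Finally, TNB absorbance was monitored kinetically.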
AmpC inh detg: blocks E. coli AmpC beta-lactamase in detergent assay. AID 485294. AmpC hydrolysis of nitrocefin, absorbance 480 nm, 0.01% Triton. Potency, µM (titrated, usually from 114 µM), inactives show at the highest dose activity change, negative = inhibition, hits mostly inhibitors. hit rate 0.041% among 370,000;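 also: 0% = no-compound wells and -100% = no-enzyme wells; nearly all actives have a fitted effect of over 25% in size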
Target sequence (P00811 whole entry, looked up): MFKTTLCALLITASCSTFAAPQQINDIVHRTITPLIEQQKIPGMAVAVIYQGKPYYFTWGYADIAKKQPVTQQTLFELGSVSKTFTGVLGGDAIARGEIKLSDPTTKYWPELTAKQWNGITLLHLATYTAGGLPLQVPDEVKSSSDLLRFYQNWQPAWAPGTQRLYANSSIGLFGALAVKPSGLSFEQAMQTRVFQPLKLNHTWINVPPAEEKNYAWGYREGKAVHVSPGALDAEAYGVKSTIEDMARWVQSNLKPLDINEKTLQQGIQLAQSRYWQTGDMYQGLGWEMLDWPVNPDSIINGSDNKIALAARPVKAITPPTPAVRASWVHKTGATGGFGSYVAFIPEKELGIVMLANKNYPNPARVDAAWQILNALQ
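AmpC (5.3 nM in the dispensed reagent) in 20 mM phosphate pH 7.0 with 0.01% (detergent screen) or 0.0001% Triton X-100 was preincubated with compounds for 15 min at room temperature. Nitrocefin was then added from an 800 uM solution, and hydrolysis was followed at 480 nm.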
AmpC inh no detg: blocks E. coli AmpC beta-lactamase in detergent-free assay; AID 485341; hit rate 0.52% among 330,000; Potency, µM (titrated, usually from 57.1 µM), without a hit: top-dose activity change, negative = inhibition, most hits filed as inhibitors; P00811; AmpC nitrocefin hydrolysis, absorbance 480 nm, 0.0001% Triton;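 also: plate controls were no compound for no effect and no enzyme for full effect; nearly all actives have a fitted effect of over 20% in size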
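20 mM phosphate pH 7.0 + 0.01% (detergent screen) or 0.0001% Triton X-100; 5.3 nM AmpC reagent; cpd preinc 15 min RT; nitrocefin (800 uM stock) to start; A480 q20 s × 4 min; Activity was normalised to no-enzyme and no-compound control wells.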
Starred values were filed as active, the others as inactive; [ ] = another dose, or the depositor's remark. Only some compounds are listed: those with a hit (about 4.1% of all), similar ones and a draw of the others. Unless noted, calls follow the shape of the dose curve; as a rule, active = well fitted curve in the direction sought with a large enough effect; inconclusive = small, poorly fitted or top-dose-only effect, or another doubt; inactive = no such curve, though single readings can be large; an effect the other way counts as inactive or inconclusive. Unless noted, % is scaled to controls: 0 for no effect and ±100 for the full control effect; potency is read from the fitted curve at half-maximal effect.

Results for COc1ccccc1-c1ccnc(-n2ncc(C(=O)N3CCCCC3c3cccnc3)c2C)n1 (stereo not drawn) ?
FMDV antiviral: 13%

What do the screens show for `N#Cc1cn(-c2ccccc2)nc1-c1ccco1`?
FMDV antiviral: 18%; AMA1-RON2 inh: -19%; Sm TGR inh: 45µM*; AmpC inh detg: inconclusive; AmpC inh no detg: -20%

Results for CCOC(=O)c1c(NC(=O)COc2cccc(C(F)(F)F)c2)sc2c1CCCCC2 ?
FMDV antiviral: 0%; Sm TGR inh: 1%; AmpC inh detg: 3%

How did CCCc1nc2sc3c(SCC(=O)NCc4ccco4)ncnc3c2c2c1CCC2 do in these assays?
FMDV antiviral: 2%; AMA1-RON2 inh: -26%; Sm TGR inh: 16µM*; AmpC inh detg: inconclusive; AmpC inh no detg: 40%

What do the screens show for `CCC(C(=O)Nc1nnc(-c2ccco2)s1)c1ccccc1` (stereo not drawn)?
FMDV antiviral: 1%; AMA1-RON2 inh: -7%; Sm TGR inh: 32µM*; AmpC inh detg: inconclusive; AmpC inh no detg: -34%

How did COC(=O)c1ccc(CSc2nc3c([nH]c4ccccc43)c(=O)n2-c2ccc(F)cc2)o1 do in these assays?
FMDV antiviral: -15%; Sm TGR inh: -2%; AmpC inh detg: -4%

What do the screens show for `COCC(=O)Nc1cc(C(=O)N2CCCC(C(N)=O)C2)cc2nc(-c3ccccc3)n(C)c12` (stereo not drawn)?
FMDV antiviral: -6%

What do the screens show for `COc1ccccc1CNS(=O)(=O)c1cc(CN2C(=O)c3cccnc3C2=O)ccc1OC`?
FMDV antiviral: 0%; AMA1-RON2 inh: 17%; Sm TGR inh: -12%; AmpC inh detg: -3%; AmpC inh no detg: 34%

Results for COCCn1nnnc1C(c1cc2cc(C)cc(C)c2[nH]c1=O)N1CCN(c2ccccc2F)CC1 (stereo not drawn) ?
AMA1-RON2 inh: 0%; Sm TGR inh: 40µM*; AmpC inh detg: -6%; AmpC inh no detg: 32%

What do the screens show for `Cc1ccc(S(=O)(=O)/N=C2/C=C(Sc3ncn[nH]3)C(=O)c3ccccc32)cc1`?
FMDV antiviral: -25%; AMA1-RON2 inh: -2%; Sm TGR inh: 0.32µM*; AmpC inh detg: -18%; AmpC inh no detg: -35%

How did Cc1noc(C)c1C(=O)N1CCC2(CCCN(c3ccccn3)C2)CC1 do in these assays?
FMDV antiviral: -2%

Results for Cc1nn(C(=O)c2ccccc2F)c(C)c1S(=O)(=O)N1CCOCC1 ?
FMDV antiviral: -4%; Sm TGR inh: -19%; AmpC inh detg: 17%

How did C/C(=N\Nc1ncc(Cl)cc1Cl)c1ccccn1 do in these assays?
FMDV antiviral: 5.6µM*; AMA1-RON2 inh: 71%; Sm TGR inh: -33%; AmpC inh detg: 1%; AmpC inh no detg: -34%

Results for COc1cc(OC)c(N(C)C(=O)Nc2cn(CC(C)C)c(=O)c3ccccc23)cc1Cl ?
FMDV antiviral: 34%; Sm TGR inh: -3%; AmpC inh detg: -5%

How did CCC(=O)N1CCc2cc(S(=O)(=O)N(CC)c3cccc(C)c3)ccc21 do in these assays?
FMDV antiviral: 0%; AMA1-RON2 inh: 12%; Sm TGR inh: -5%; AmpC inh detg: -2%; AmpC inh no detg: -18%

Results for CCOc1ccc(C(=O)NCCc2sc(-c3cccc(F)c3)nc2C)cc1OCC ?
FMDV antiviral: 6%; Sm TGR inh: -1%; AmpC inh detg: 11%

Results for CCN(CC)c1ccc(/C=C2\SC(=O)N(C(C)C)C2=O)o1 ?
FMDV antiviral: 19%; AMA1-RON2 inh: -13%; Sm TGR inh: 1.8µM*; AmpC inh detg: -7%; AmpC inh no detg: 29%

How did CC1=C(C(=O)O)N2C(=O)C(NC(=O)CCCC(=O)O)C2SC1 (stereo not drawn) do in these assays?
FMDV antiviral: -12%; AMA1-RON2 inh: 39%; Sm TGR inh: 11%; AmpC inh detg: -3%; AmpC inh no detg: 2%

What do the screens show for `CN1C(=O)C(=Cc2ccccc2Oc2ccc(Cl)c(F)c2)C(=O)N(C)C1=O`?
FMDV antiviral: inconclusive; AMA1-RON2 inh: 7%; Sm TGR inh: 32µM*; AmpC inh detg: -9%; AmpC inh no detg: -19%

What do the screens show for `CCc1ccc(NC(=O)c2ccc(F)c(S(=O)(=O)N(CC)c3ccccc3)c2)cc1`?
FMDV antiviral: inconclusive; AMA1-RON2 inh: 9%[11.6 µM]; Sm TGR inh: 0%; AmpC inh detg: -4%; AmpC inh no detg: -21%
